Data taken from PubChem BioAssay (NCI).
Compounds without any hit were thinned out: in the full panel of roughly 83,000, 20% have a hit.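 Note: values are percent growth. 100 is the growth of untreated cells, values between 100 and 0 indicate rising inhibition; between -100 and 0 indicates cell death.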 A number with no mark means an inactive call. Calls of active or inactive are those of the source. How the source made its calls: active means growth percent below 10; inactive means the rest.

test system: SF-295 CNS; test: NCI-60 one-dose screen, 48 h (100 = growth as untreated, 0 = no growth, -100 = all killed); conditions: 10 µM unless noted

SMILES	growth
N=c1ccn2c(n1)OC1C(O)C(CO)OC12 (centres undefined)	36.7%
NC(=Nc1ccc(N)cc1)C(N)=Nc1ccc(N)cc1	111%
COc1ccc(/C=C(\C#N)n2nnc3cc(F)c(F)cc32)c(OC)c1OC	105%
C=C1c2c(C)nn(-c3ccc(O)cc3)c2N(C)C23C[C@@H]1C1(C)c4c(C)nn(-c5ccc(O)cc5)c4N(C)C(C)(C[C@H]12)C3 (some centres undefined)	26.9%
CSc1ccc(Cl)c(C(=O)Nc2sccc2C(N)=O)c1	123%
C=C1c2c(C)nn(-c3ccc(N)cc3)c2N(C)C23CC1C1(C)c4c(C)nn(-c5ccc(N)cc5)c4N(C)C(C)(CC12)C3 (centres undefined)	52.5%
CC(=O)Nc1ccc2c(c1)Cc1c(F)cccc1-2	109%
C=C(C)[C@@H]1CC[C@]2(CNCCO)CC[C@]3(C)[C@H](CC[C@@H]4[C@@]5(C)CCC(N)[C@@](C)(CO)[C@@H]5CC[C@]43C)[C@@H]12 (some centres undefined)	-19.6% (active)
Cc1cnc(Nc2ccc(OCCN3CCCC3)cc2)nc1NCc1ccco1	84%
Cc1cc(N(CCCNc2ccnc3cc(Cl)ccc23)Cc2ccccn2)nc(N2CCOCC2)n1	92.9%
C=C(CNCCc1ccc(O)cc1)[C@@H]1CC[C@]2(COC3CCCCO3)CC[C@]3(C)[C@H](CC[C@@H]4[C@@]5(C)CCC(N)C(C)(C)[C@@H]5CC[C@]43C)[C@@H]12 (some centres undefined)	-88% (active)
Clc1ccc2c(NCCCN3CCN(c4nc(-n5ccnc5)nc5ccccc45)CC3)ccnc2c1	61.2%
Cn1c(NCCc2ccc(O)c(O)c2)nc2c1c(=O)n(Cc1ccc(Cl)cc1)c(=O)n2C	103%
CCN(CC)N=Nc1nn(C(=O)Nc2ccc(Cc3ccccc3)cc2)c2ccc(Cl)cc12	8.57% (active)
COC(=O)c1ccc2oc(NC(=O)c3ccc(N4CCOCC4)c([N+](=O)[O-])c3)nc2c1	97.7%

test system: SF-539 CNS; test: as above; conditions: 10 µM unless noted

SMILES	growth
OCCCCc1nccc2c1[nH]c1ccccc12	90.8%
CCCn1nc(-c2ccccc2)c2c(-c3ccccc3)onc2c1=O	85%
Cc1cc(N(CCCNc2ccnc3cc(Cl)ccc23)Cc2ccccn2)nc(N2CCCC2)n1	52.3%
C=C(C)[C@@H]1CC[C@]2(CN)CC[C@]3(C)[C@H](CC[C@@H]4[C@@]5(C)CCC(N)[C@@](C)(CO)[C@@H]5CC[C@]43C)[C@@H]12 (some centres undefined)	-72.6% (active)
COc1ccc(-n2ncn(CCCCCCn3cnn(-c4ccc(OC)cc4)c3=O)c2=O)cc1	91.7%
O=C(NC1CCOCC1)c1ccc2c(c1)CN(c1ncc(Cc3cccc(-n4cccn4)c3)s1)CC2	64.2%
C=C(CNCCc1ccc(O)cc1)[C@@H]1CC[C@]2(COC3CCCCO3)CC[C@]3(C)[C@H](CC[C@@H]4[C@@]5(C)CCC(NCCO)C(C)(C)[C@@H]5CC[C@]43C)[C@@H]12 (some centres undefined)	-91.9% (active)
Cc1c(C(=O)O[C@H]2[C@@H]3[C@H](C)CC[C@H]3[C@]3(C)O[C@@]2(C2CCCCC2)C[C@H]3OC(=O)CO)ccc2ccccc12	65.6%
COc1ccc(Oc2nc(Nc3ccc(N4CCCCC4)nc3)ncc2NC(=O)c2cc(OC)cc(OC)c2)cc1	21.3%
O=C(Oc1ccc[nH]c1=O)c1cc([N+](=O)[O-])cc([N+](=O)[O-])c1	99.3%
Cc1cc(N2CCCCC2)nc(N(CCNc2ccnc3cc(Cl)ccc23)Cc2ccccn2)n1	39.2%
CCCCOc1ccc(NC(=O)n2nc(N=NN(C)C)c3ccc(Cl)cc32)cc1	104%
O=C1NN(C(=O)c2ccc(O)cc2)C(c2ccccc2)=N/C1=C\c1cn(-c2ccccc2)nc1-c1ccccc1	89.1%
COC(=O)/C(=C\c1ccc(OC)cc1)C(=O)N1c2ccccc2Sc2ccccc21	42.1%
COc1ccc(Oc2nc(Nc3ccc(N4CCOCC4)nc3)ncc2NC(=O)c2cc(OC)cc(OC)c2)cc1	78.2%
NC(=O)c1c(NC(=O)c2ccc(C(F)(F)F)cc2Cl)sc2c1CCC(=O)C2	-84.8% (active)
O=C(NCCOCCOCCOCCNC(=O)c1cc2c(o1)C(=O)c1ccccc1C2=O)NC12CC3CC(CC(C3)C1)C2	-63.5% (active)
COC(=O)c1ccc(CSc2nnc(-c3ccncc3)o2)cc1	98.7%
CCCc1nc2ccccn2c1Nc1ccc(C(=O)NO)cc1	99.3%
Fc1ccc(Nc2ccc3cc(OCCCN4CCOCC4)ccc3n2)cc1F	37.5%

SMILES	growth
C=C1c2c(C)nn(-c3ccc(S(N)(=O)=O)cc3)c2N(C)C23CC1C1(C)c4c(C)nn(-c5ccc(S(N)(=O)=O)cc5)c4N(C)C(C)(CC12)C3 (centres undefined)	57.1%
C=C1c2c(C)nn(-c3ccc(NC(C)=O)cc3)c2N(C)C23CC1C1(C)c4c(C)nn(-c5ccc(NC(C)=O)cc5)c4N(C)C(C)(CC12)C3 (centres undefined)	63.1%
C[C@@H]1CC[C@@H]2[C@@H]1[C@H](OC(=O)c1ccc3ccccc3c1)[C@]1(C3CCCCC3)C[C@@H](OC(=O)CO)[C@@]2(C)O1	90.2%
CC(C)(C)c1ccc(C(=O)Nc2sc3c(c2C(N)=O)CCC(=O)C3)cc1	-77.8% (active)
N=c1ccn2c(n1)OC1C(O)C(CO)OC12 (centres undefined)	25.1%
NC(=Nc1ccc(N)cc1)C(N)=Nc1ccc(N)cc1	96.9%
COc1ccc(/C=C(\C#N)n2nnc3cc(F)c(F)cc32)c(OC)c1OC	92.1%
C=C1c2c(C)nn(-c3ccc(O)cc3)c2N(C)C23C[C@@H]1C1(C)c4c(C)nn(-c5ccc(O)cc5)c4N(C)C(C)(C[C@H]12)C3 (some centres undefined)	23.7%
CSc1ccc(Cl)c(C(=O)Nc2sccc2C(N)=O)c1	99.8%
C=C1c2c(C)nn(-c3ccc(N)cc3)c2N(C)C23CC1C1(C)c4c(C)nn(-c5ccc(N)cc5)c4N(C)C(C)(CC12)C3 (centres undefined)	100%
CC(=O)Nc1ccc2c(c1)Cc1c(F)cccc1-2	99.4%
C=C(C)[C@@H]1CC[C@]2(CNCCO)CC[C@]3(C)[C@H](CC[C@@H]4[C@@]5(C)CCC(N)[C@@](C)(CO)[C@@H]5CC[C@]43C)[C@@H]12 (some centres undefined)	-80.5% (active)
Cc1cnc(Nc2ccc(OCCN3CCCC3)cc2)nc1NCc1ccco1	68.7%
Cc1cc(N(CCCNc2ccnc3cc(Cl)ccc23)Cc2ccccn2)nc(N2CCOCC2)n1	91.4%
C=C(CNCCc1ccc(O)cc1)[C@@H]1CC[C@]2(COC3CCCCO3)CC[C@]3(C)[C@H](CC[C@@H]4[C@@]5(C)CCC(N)C(C)(C)[C@@H]5CC[C@]43C)[C@@H]12 (some centres undefined)	-94.9% (active)
Clc1ccc2c(NCCCN3CCN(c4nc(-n5ccnc5)nc5ccccc45)CC3)ccnc2c1	-83.7% (active)
Cn1c(NCCc2ccc(O)c(O)c2)nc2c1c(=O)n(Cc1ccc(Cl)cc1)c(=O)n2C	82.7%
CCN(CC)N=Nc1nn(C(=O)Nc2ccc(Cc3ccccc3)cc2)c2ccc(Cl)cc12	77.7%
COC(=O)c1ccc2oc(NC(=O)c3ccc(N4CCOCC4)c([N+](=O)[O-])c3)nc2c1	89.6%
